{
  "source": "the supplement of paper PMC10121225",
  "data": [
    {"tested_on": "hN + hpA co-culture (H1 iNGN2 human neurons + human primary astrocytes)", "test": "presynaptic density (SYNAPSIN1 puncta per MAP2 neurite area), Z-score vs DMSO controls; higher = more presynaptic puncta (synapse-promoting)", "details": "3 µM; 72 h", "values": [
      {"smiles": "CCCCc1nc(Cl)c(CO)n1Cc1ccc(-c2ccccc2-c2nnn[nH]2)cc1", "note": "[Losartan Potassium (DuP 753)]", "presynaptic density (Z-score)": 0.806},
      {"smiles": "CCO[C@@H]1OC(=O)C[C@@H]1NC(=O)[C@@H]1CCCN1C(=O)[C@@H](NC(=O)c1ccc(N)c(Cl)c1)C(C)(C)C", "presynaptic density (Z-score)": -1.02},
      {"smiles": "COc1ccccc1Oc1c(NS(=O)(=O)c2ccc(C(C)(C)C)cc2)nc(-c2ncccn2)nc1OCCO", "note": "[Bosentan Hydrate]", "presynaptic density (Z-score)": 0.531},
      {"smiles": "Oc1nc(-c2ccc(C(F)(F)F)cc2)nc2c1CSCC2", "presynaptic density (Z-score)": 0.167},
      {"smiles": "C[C@]1(c2nc3c(C(N)=O)cccc3[nH]2)CCCN1", "note": "[Veliparib (ABT-888)]", "presynaptic density (Z-score)": 0.43},
      {"smiles": "COc1ccc(-n2nc(C(N)=O)c3c2C(=O)N(c2ccc(N4CCCCC4=O)cc2)CC3)cc1", "note": "[Apixaban]", "presynaptic density (Z-score)": 0.0881},
      {"smiles": "CCn1c(N)c(C(=O)NC)c(=O)c2ccc(C#CC(C)(O)COC)nc21", "note": "(stereo not drawn)", "presynaptic density (Z-score)": 0.325},
      {"smiles": "CC(C)(C)c1cc(/C=C(\\C#N)C(N)=S)cc(C(C)(C)C)c1O", "note": "[Tyrphostin AG 879]", "presynaptic density (Z-score)": -0.121},
      {"smiles": "CC(=O)O[C@]1(C(C)=O)CC[C@H]2[C@@H]3C=C(Cl)C4=CC(=O)[C@@H]5C[C@@H]5[C@]4(C)[C@H]3CC[C@@]21C", "note": "[Cyproterone acetate]", "presynaptic density (Z-score)": -0.989},
      {"smiles": "CCCCOc1ccc(C(=O)Nc2ccc(F)cc2F)cc1", "presynaptic density (Z-score)": 0.219},
      {"smiles": "CNC(=C[N+](=O)[O-])NCCSCc1ccc(CN(C)C)o1", "note": "[Ranitidine]", "presynaptic density (Z-score)": -0.33},
      {"smiles": "COc1ccccc1S(=O)(=O)Nc1ccc2c(c1)CN(C)C(=O)N2", "presynaptic density (Z-score)": 0.796},
      {"smiles": "COc1cc(Br)c(Nc2nc(-c3c(C)nc4ncccn34)cs2)c(Br)c1", "presynaptic density (Z-score)": -2}
    ]}
  ]
}
